Results as given in PubChem BioAssay (NCI).
About 83,000 compounds went through this panel and 20% of them were active in at least one assay; those are over-represented in the sample as a whole.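 Treatment: one concentration, 48 hours, 96-well format. Scoring: percent growth, with anything below 10 considered active.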 A number with no mark means an inactive call. Activity calls are given as the source filed them.

What was measured:
Test in all cases: NCI-60 one-dose screen, 48 h (100 = growth as untreated, 0 = no growth, -100 = all killed)
Conditions in all cases: 10 µM unless noted
DU-145 prostate = system: DU-145 prostate
K-562 leukemia = system: K-562 leukemia
MALME-3M melanoma = system: MALME-3M melanoma
MDA-MB-231 breast = system: MDA-MB-231 breast
RXF 393 renal = system: RXF 393 renal
SF-268 CNS = system: SF-268 CNS
SF-295 CNS = system: SF-295 CNS
SF-539 CNS = system: SF-539 CNS
UACC-257 melanoma = system: UACC-257 melanoma
M14 melanoma = system: M14 melanoma

Row | SMILES | growth (DU-145 prostate) | growth (K-562 leukemia) | growth (MALME-3M melanoma) | growth (MDA-MB-231 breast) | growth (RXF 393 renal) | growth (SF-268 CNS) | growth (SF-295 CNS) | growth (SF-539 CNS) | growth (UACC-257 melanoma) | growth (M14 melanoma)
1 | COC(=O)c1ccc2[nH]c(O)c(C(=Nc3ccc(N(C)C(=O)CN4CCN(C)CC4)cc3)c3cccc(OC)c3)c2c1 | 8.57% (active) | 3.85% (active) | -16.3% (active) | 13.1% | -55.7% (active) | 6.71% (active) | 29.9% | -11.2% (active) | 31.8% | 8.85% (active)
2 | COC(c1ccccc1)C(Br)C(=O)c1ccccc1 (stereo not given) | 116% | 93.8% | 87.8% | 92.9% | 89.4% | 108% | 93.3% | 99.5% | 87.2% | 90.6%
3 | O=c1c2c(c3ccccc3n1-c1ccccc1)NC(=S)NC2c1ccccc1 (stereo not given) | 115% | 101% | 112% | 84.7% | 117% | 104% | 121% | 94.8% | 108% | 98.8%
4 | C=CC1CN2CCC1CC2C(O)c1ccnc2ccc(OC)cc12 (stereo not given) | 127% | 106% | 95.6% | 96.7% | 97% | 103% | 91.6% | 98.3% | 106% | 98.9%
5 | C/C=C(/C)C(=O)OC1C=C(CO)C(=O)C(OC(=O)C2(C)OC2C)C1C(C)C (stereo not given) | 6.72% (active) | 1.51% (active) | -77.4% (active) | 1.48% (active) | -74.3% (active) | 13.3% | -20.5% (active) | -65.6% (active) | -9.59% (active) | -49.2% (active)
6 | COc1ccc(C(O)(c2ccccc2)C(C(=O)O)c2ccccc2)cc1 (stereo not given) | 118% | 101% | 107% | 103% | 121% | 107% | 118% | 92.7% | 127% | 103%
7 | CCCCCSc1ccc2nc(NC(=O)OCC)sc2c1 | 22.8% | 15.9% | 42.2% | 26.4% | 7.13% (active) | 50.8% | 6.93% (active) | -12.1% (active) | 67.4% | 11.9%
8 | Ic1ccc(SSc2ccc(I)cc2)cc1 | 103% | 95.5% | 114% | 87.8% | 99.7% | 59.2% | 77.5% | 86.1% | 88.1% | 104%
9 | Cc1nc(NC(=S)Nc2ccc(F)cc2)sc1C(=O)NNC(=S)Nc1ccc(F)cc1 | 82% | 51.4% | 125% | 77.9% | 94% | 92.4% | 40.6% | 93.8% | 82.1% | 51%
10 | CC(=O)OC1/C=C\CC/C=C\C1 (stereo not given) | 113% | 110% | 108% | 111% | 110% | 107% | 97.3% | 93.1% | 108% | 104%
11 | O=S(=O)(O)CCI | 112% | 112% | 113% | 104% | 98.8% | 104% | 105% | 102% | 113% | 99%
12 | CC1(C)C(O)NC(Cl)=C(C#N)C1(C#N)C#N (stereo not given) | 110% | 94.4% | 136% | 111% | 7.52% (active) | 123% | 174% | 95.9% | 109% | 110%
13 | COc1cc2oc(-c3ccc(NC(=O)c4ccccc4)cc3)cc(=O)c2c(OC)c1OC | 82.3% | 102% | 74.8% | 74.9% | 90.2% | 77.5% | 77.4% | 81.6% | 97.3% | 92.8%
